Consider five molecules from PubChem BioAssay (Tox21).

Assay [1] is described as follows: cAMP Responsive Elements (CRE) small molecule antagonists, cell-based qHTS assay: qHTS cell viability counter screen (AID 2060913). Note: nearly all actives have a fitted effect of over 40% in size. The following applies: CRE-bla HEK293T viability, CellTiter-Glo luminescence, 5 h; series mostly up to 92.4 µM. In a few lines:
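CRE-bla HEK293T cells were seeded in assay medium with 10% dialyzed FBS, incubated 18 hrs at 37 C, then exposed to compounds plus 0.25 uM final NKH477 for 3 hrs. Viability was read by CellTiter-Glo luminescence after 30 min, in the same wells.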
For orientation: Quantitative high-throughput screening tests each substance at several concentrations.

A short description of assay [2]: cAMP Responsive Elements (CRE) small molecule agonists, cell-based qHTS assay: qHTS cell viability counter screen (AID 2060914). Note: nearly all actives have a fitted effect of over 50% in size. The following applies: CRE-bla HEK293T viability, CellTiter-Glo luminescence, 5 h; series mostly up to 92.4 µM. The gist of the method: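 HEK 293T CRE-bla; DMEM + 10% dialyzed FBS, 25 mM HEPES; 18 h pre-incubation; compound 3 h, 37 °C/5% CO2; CellTiter-Glo added after reporter read; luminescence after 30 min RT.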

Structures are written as SMILES. Records with an inconclusive call do not appear. Entries that show only a call come without a potency. Active and inactive are the calls of the source. Calls come from the whole dose curve; as a rule, active = well fitted cell-killing curve with a large enough effect in the repeat runs; inconclusive = weak or mixed curves, or effect the other way; inactive = flat fitted curve, though single readings scatter.

In the case of `C#CCN(C)CCCOc1ccc(Cl)cc1Cl`, the Potency result in assay [1] and in assay [2] was “inactive” in each case.
As for `OC(Cn1cncn1)(Cn1cncn1)c1ccc(F)cc1F`, the Potency result in assay [1] and in assay [2] was “inactive” each time.
Regarding `CCCCOC(=O)/C=C\C(=O)OCCCC`, the Potency entry in assay [1] and in assay [2] was “inactive” in each case.
As to `CC(C)Nc1ccccc1`, the Potency entry in assay [1] and in assay [2] was “inactive” throughout.
For `Cc1ccc(C)c(O)c1C`, the Potency result in assay [1] and in assay [2] was “inactive” in each case.
